Data taken from the supplement of paper PMC11732987, “Enantioselective OTUD7B fragment discovery through chemoproteomics screening and high-throughput optimisation” (Communications Chemistry, 2025).

Assays:
Assay in all cases: log2 ratio of Biotin-Ahx-Ub-VS probe labelling (fragment/DMSO); higher = less target engagement (more negative = stronger competition), active = hit call of the paper (q ≤ 0.05, log2 ratio ≤ -1)
Conditions in all cases: compound concentration: 200 uM; treatment time: 3 h
OTUD6B = target: T1, OTUD6B (UniProt Q8N6M0)
T1 sequence (whole entry): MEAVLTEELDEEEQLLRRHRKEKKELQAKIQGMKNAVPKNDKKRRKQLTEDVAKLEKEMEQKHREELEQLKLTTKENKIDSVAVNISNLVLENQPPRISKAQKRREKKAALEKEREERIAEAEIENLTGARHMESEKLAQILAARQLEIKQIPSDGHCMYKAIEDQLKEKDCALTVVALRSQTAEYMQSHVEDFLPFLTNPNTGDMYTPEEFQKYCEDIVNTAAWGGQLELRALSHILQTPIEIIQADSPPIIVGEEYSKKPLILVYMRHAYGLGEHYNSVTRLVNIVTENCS
Procedure, shortened: (§1)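 The table lists average log2 ratios of fragment over vehicle, from an unpaired t-test on global-median-normalised Spectronaut label-free quantities. Proteins with ≥2 unique peptides were used. Samples were HEK293T lysate (495 µg) treated in triplicate with fragment at 200 µM or vehicle for 3 h, then with Biotin-Ahx-Ub-VS (0.5 µM final) for 1 h, with labelled DUBs NeutrAvidin-enriched and run by diaPASEF LC-MS/MS.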

OTUD7B = target: T2, OTUD7B (UniProt Q6GQQ9)
T2 sequence (whole entry): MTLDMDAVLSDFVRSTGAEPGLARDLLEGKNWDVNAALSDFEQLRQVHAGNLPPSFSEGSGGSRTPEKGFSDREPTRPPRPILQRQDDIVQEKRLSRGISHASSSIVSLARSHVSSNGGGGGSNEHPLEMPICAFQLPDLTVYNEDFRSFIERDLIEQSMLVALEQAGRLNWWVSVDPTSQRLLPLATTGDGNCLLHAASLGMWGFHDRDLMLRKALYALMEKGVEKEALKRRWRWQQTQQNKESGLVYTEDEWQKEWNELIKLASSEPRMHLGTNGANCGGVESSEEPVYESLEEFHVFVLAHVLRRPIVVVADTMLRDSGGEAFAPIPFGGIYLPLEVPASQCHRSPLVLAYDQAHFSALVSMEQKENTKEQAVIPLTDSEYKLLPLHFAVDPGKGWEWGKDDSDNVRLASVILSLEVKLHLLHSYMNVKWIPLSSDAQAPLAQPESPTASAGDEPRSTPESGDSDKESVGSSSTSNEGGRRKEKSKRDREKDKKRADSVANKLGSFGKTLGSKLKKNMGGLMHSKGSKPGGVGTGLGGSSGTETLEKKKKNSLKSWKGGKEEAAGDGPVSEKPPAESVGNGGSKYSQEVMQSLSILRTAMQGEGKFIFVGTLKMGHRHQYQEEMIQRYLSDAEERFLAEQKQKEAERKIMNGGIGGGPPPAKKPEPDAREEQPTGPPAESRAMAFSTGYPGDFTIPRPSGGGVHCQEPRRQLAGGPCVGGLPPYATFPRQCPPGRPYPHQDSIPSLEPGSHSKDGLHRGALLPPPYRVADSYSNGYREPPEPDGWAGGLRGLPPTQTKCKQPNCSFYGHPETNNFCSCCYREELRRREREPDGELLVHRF
Procedure, shortened: as §1

PRPF8 = PRPF8 (UniProt Q6P2Q9)
Procedure, shortened: as §1

PSMD7 = target: T3, PSMD7 (UniProt P51665)
T3 sequence (whole entry): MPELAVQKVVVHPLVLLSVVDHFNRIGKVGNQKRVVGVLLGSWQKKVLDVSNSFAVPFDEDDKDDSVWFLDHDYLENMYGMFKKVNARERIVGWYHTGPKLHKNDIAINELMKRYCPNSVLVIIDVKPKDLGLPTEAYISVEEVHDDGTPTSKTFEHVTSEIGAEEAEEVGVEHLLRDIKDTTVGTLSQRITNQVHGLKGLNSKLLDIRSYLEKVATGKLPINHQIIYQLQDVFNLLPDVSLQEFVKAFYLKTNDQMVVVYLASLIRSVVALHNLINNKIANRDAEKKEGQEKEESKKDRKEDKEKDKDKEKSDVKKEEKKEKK
Procedure, shortened: as §1

UCHL1 = UCHL1 (UniProt P09936)
UCHL1, sequence (P09936 whole entry, looked up): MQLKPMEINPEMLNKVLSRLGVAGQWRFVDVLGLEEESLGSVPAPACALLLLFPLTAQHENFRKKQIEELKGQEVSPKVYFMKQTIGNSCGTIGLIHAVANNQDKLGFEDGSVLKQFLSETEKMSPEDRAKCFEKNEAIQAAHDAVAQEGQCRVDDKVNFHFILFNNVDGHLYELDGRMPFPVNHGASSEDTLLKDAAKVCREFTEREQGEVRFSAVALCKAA
Procedure, shortened: as §1

UCHL3 = target: T4, UCHL3 (UniProt P15374)
T4 sequence (whole entry): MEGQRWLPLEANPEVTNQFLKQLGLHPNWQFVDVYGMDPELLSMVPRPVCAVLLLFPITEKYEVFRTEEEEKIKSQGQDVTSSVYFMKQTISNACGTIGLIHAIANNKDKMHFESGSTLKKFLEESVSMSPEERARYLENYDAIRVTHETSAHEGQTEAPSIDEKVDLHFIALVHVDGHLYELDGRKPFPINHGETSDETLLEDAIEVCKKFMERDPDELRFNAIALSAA
Procedure, shortened: as §1

UCHL5 = target: T5, UCHL5 (UniProt Q9Y5K5)
T5 sequence (whole entry): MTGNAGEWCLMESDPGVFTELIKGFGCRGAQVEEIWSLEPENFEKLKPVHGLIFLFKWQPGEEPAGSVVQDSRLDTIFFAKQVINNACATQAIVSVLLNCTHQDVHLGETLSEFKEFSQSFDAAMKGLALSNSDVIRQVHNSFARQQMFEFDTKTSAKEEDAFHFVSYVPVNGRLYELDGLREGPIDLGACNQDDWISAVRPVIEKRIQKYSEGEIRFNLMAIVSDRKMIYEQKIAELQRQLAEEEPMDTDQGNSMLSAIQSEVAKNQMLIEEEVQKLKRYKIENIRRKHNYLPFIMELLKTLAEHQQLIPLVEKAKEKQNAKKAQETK
Procedure, shortened: as §1

USP10 = USP10 (UniProt Q14694)
USP10, sequence (Q14694 whole entry): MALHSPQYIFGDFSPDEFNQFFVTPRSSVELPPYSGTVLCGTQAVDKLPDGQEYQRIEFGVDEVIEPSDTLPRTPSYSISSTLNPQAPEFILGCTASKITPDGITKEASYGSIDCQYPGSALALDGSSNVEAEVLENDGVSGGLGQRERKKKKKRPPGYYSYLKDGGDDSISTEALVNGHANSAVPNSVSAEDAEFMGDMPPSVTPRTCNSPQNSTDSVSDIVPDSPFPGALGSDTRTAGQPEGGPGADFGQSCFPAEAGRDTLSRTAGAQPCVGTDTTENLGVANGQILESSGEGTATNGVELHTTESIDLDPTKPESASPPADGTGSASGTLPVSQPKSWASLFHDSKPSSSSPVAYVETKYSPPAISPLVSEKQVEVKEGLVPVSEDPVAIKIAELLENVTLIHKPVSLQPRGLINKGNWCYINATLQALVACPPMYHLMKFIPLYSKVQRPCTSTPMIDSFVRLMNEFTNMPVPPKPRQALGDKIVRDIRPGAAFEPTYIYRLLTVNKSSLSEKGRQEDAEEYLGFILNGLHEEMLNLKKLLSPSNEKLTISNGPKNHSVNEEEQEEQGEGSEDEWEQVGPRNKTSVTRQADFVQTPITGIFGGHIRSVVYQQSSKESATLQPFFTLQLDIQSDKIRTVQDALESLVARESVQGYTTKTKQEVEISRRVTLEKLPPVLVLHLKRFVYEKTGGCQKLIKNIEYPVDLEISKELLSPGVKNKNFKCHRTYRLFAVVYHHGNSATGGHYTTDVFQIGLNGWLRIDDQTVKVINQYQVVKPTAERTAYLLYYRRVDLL
Procedure, shortened: as §1

USP15 = target: T6, USP15 (UniProt Q9Y4E8)
T6 sequence (whole entry): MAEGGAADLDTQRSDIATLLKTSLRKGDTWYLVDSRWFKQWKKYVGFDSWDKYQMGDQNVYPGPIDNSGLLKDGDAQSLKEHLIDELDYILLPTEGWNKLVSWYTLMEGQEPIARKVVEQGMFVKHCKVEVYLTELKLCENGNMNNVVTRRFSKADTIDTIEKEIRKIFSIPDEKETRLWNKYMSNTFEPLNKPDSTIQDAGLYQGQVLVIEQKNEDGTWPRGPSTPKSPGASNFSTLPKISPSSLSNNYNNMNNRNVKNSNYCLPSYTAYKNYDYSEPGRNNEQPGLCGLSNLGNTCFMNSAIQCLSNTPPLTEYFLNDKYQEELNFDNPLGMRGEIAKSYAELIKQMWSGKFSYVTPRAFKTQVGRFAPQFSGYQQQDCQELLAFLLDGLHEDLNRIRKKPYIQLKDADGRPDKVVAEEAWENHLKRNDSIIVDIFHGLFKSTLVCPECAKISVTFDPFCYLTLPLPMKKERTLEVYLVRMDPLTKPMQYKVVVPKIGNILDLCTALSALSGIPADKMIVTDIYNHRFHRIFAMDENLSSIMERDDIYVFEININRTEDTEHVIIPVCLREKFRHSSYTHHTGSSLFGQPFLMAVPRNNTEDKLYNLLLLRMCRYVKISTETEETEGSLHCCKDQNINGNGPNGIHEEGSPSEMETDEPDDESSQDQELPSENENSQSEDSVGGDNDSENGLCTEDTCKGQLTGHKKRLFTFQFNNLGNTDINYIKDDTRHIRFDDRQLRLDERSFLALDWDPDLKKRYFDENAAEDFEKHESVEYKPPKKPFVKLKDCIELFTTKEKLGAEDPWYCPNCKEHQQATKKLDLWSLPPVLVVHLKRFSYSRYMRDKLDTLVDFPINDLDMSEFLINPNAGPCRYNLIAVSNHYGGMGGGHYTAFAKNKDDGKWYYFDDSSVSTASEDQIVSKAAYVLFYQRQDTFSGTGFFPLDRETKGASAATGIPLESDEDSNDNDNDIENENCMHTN
Procedure, shortened: as §1

USP16 = USP16 (UniProt Q9Y5T5)
USP16, sequence (Q9Y5T5 whole entry, looked up): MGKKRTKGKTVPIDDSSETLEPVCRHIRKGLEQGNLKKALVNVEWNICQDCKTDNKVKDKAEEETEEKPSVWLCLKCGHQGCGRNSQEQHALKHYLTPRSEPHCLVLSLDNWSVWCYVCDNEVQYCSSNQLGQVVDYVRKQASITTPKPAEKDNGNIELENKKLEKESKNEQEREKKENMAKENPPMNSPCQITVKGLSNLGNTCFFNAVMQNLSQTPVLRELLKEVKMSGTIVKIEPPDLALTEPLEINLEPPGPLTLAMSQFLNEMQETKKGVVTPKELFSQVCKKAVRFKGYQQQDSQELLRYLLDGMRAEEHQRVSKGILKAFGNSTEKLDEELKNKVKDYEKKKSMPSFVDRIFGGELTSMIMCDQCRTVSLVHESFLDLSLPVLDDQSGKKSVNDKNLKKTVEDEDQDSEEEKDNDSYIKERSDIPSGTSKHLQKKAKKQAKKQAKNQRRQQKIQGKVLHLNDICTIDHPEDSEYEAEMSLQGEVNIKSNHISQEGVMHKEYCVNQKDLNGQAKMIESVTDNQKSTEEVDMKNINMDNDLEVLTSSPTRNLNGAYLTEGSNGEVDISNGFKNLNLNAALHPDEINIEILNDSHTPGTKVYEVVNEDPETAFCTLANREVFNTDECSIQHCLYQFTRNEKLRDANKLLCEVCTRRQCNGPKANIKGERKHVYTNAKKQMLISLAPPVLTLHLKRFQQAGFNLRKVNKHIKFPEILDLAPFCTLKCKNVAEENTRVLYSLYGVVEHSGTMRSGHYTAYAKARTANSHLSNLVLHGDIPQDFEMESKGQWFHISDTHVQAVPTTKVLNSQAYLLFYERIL
Procedure, shortened: as §1

Measured: log2 ratio of Biotin-Ahx-Ub-VS probe labelling

CCN1C(=O)C2CN(C(=O)CCl)CCN2C1=O (stereo not given)
inactive: OTUD6B -0.0446 | OTUD7B -0.649 | PRPF8 0.0726 | PSMD7 0.0575 | UCHL3 0.629 | UCHL5 -0.0935 | USP10 -0.0852 | USP15 -0.265 | USP16 -0.656
active: UCHL1 -1.56
